In paper PMC4336329 (PLoS ONE, 2015):
In all, about 310,000 compounds went through this assay and about 14,000 (4.5%) showed an effect of 50% or more. Effects have a minus sign here. This is one part of a sample in which strong results are shown more often than they occur.

The molecules below were run against human ether-à-go-go-related gene (hERG) potassium channel (human, UniProt Q12809) (assay: primary screen, population patch clamp on CHO cells stably expressing hERG; higher = less effect of the substance).
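Note: peak tail current of the secondary pulse compared with the same well before compound.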

human ether-à-go-go-related gene (hERG) potassium channel, sequence (Q12809 whole entry, looked up): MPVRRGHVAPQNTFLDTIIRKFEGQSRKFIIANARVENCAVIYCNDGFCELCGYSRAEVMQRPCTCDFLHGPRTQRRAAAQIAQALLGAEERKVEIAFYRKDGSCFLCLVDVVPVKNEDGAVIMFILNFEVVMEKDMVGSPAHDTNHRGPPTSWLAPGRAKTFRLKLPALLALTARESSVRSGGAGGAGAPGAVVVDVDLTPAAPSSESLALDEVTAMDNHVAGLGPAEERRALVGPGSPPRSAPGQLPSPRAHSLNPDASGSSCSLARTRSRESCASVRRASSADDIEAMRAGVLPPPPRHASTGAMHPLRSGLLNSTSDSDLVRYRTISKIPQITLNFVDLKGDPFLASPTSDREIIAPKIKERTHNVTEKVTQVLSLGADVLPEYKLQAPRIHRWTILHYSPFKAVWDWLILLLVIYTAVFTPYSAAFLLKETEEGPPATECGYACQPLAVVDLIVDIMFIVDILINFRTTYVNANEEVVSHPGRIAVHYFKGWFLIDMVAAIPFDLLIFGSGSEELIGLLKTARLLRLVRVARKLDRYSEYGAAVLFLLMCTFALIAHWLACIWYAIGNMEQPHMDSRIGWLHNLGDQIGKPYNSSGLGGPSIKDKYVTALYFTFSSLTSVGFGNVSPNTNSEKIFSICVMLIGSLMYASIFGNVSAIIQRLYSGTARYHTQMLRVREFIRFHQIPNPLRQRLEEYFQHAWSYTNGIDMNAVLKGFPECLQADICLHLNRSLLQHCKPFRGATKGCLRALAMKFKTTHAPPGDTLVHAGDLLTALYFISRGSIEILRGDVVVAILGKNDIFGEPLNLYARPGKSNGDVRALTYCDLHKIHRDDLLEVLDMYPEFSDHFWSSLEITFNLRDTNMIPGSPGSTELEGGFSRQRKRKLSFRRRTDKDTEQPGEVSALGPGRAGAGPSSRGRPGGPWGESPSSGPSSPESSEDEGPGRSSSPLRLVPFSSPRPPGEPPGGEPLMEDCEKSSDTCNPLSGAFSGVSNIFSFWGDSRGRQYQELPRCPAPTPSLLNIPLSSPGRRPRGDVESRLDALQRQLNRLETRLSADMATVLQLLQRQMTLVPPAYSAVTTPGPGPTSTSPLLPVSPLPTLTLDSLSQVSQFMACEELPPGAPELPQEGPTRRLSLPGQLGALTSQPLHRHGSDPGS

Structure (SMILES) | hERG current change (%, negative = inhibition) at 10uM [%]
COc1ccc(CCn2c(C)cc(C(=O)CSc3nnnn3C)c2C)cc1 | 0.08
CC/C(C)=N/NC(=O)c1[nH]c2ccc(C)cc2c1-c1ccccc1 | 0.516
Cc1nc(Nc2ccccc2)sc1-c1ccccc1 | 1.73
NC(C(=O)O)c1cc(=O)[nH]o1 (stereo not shown) | 13.4
COc1ccc(CCNC(=O)C23CN(Cc4ccccc4)CC2C(c2ccc([N+](=O)[O-])cc2)=NO3)cc1 (stereo not shown) | -74.8
Cc1c(NC=C(C#N)C#N)c(=O)n(-c2ccccc2)n1C | 35.5
Cc1cccc(C)c1N1CCc2cn[nH]c21 | 8.17
CN(CCCCOc1ccc(F)cc1)Cc1ccccc1.O=C(O)C(=O)O | -54.7
O=C(Cn1cnc2c(nnn2Cc2ccccc2)c1=O)NCc1ccccc1Cl | 5.76
CC1=C(C)CC(C(=O)N2CCN(C/C=C/c3ccccc3)CC2)C(C(=O)O)C1 (stereo not shown) | 8.99
CCO[C@@H]1OC(C(=O)NCc2ccccc2)=C[C@H](C(C)(C)C)[C@H]1CCCO | -10.5
COc1ccc(CC(=O)Nc2cccc(-c3nnc(-c4cccc(C)c4)o3)c2)cc1OC | 11.3
CN1CCN(c2ccc(C(=O)NC3CCCCC3)cc2[N+](=O)[O-])CC1 | -9.83
Cc1cccc(OCc2n[nH]c(=S)n2Cc2ccccc2)c1 | 11.8
O=C(CCCC(=O)N1CCN(c2ccccc2F)CC1)c1ccccc1 | -10.7
CCN(CC)c1ccc(/C=N/Nc2nc(C)cc(=O)[nH]2)cc1 | -20.5
COc1ccccc1N1CCN(CC(O)COc2cccc3ccccc23)CC1.Cl (stereo not shown) | -68.3
CCN(CC(=O)NCc1ccc(F)cc1)C(=O)c1cc2ccccc2o1 | -55.9
COc1ccc(S(=O)(=O)N2CCN(Cc3cccc(OC)c3)CC2)cc1 | -28.6
C/C(CC(=O)Nc1ccc2c(c1)OCCO2)=N\NC(=O)Cc1ccc(Cl)cc1 | 11.2
N#CCN1CCCC(C(N)=O)C1 (stereo not shown) | 0.891
CCCCn1c(=O)[nH]c(=O)c2c1nc(-c1ccc(OCC)cc1)n2CC | 1.27

Structure (SMILES) | hERG current change (%, negative = inhibition) at 10uM [%]
CN1CCN(S(=O)(=O)c2ccc(NC(=O)c3ccccc3Cl)cc2)CC1 | 8.9
Cc1ccc(/C=C/C(=O)OCC(=O)NCCN2C(=O)CSC2=O)cc1 | -17.9
Clc1ccc(-n2c(SC/C=C/c3ccccc3)nnc2-c2cccnc2)cc1 | -50.3
N=c1c2c3c(sc2ncn1Nc1ccccc1)CCC3 | -29.6
Cc1cc2ccccc2n1CCNC(=O)c1cccs1 | -0.757
COc1cccc(NC(=O)N2CCCC2C(=O)NC2CC2)c1 (stereo not shown) | 3.61
CCN(CC)CCCNC(=O)c1cc(Nc2ccc(OC)cc2)nc2ccccc12 | -53.8
COc1ccccc1NCC(O)COc1ccc(C(C)(C)C)cc1.O=C(O)C(=O)O (stereo not shown) | 6.79
Cc1ccc(N(CC(=O)NCCc2ccccc2)C(=O)c2csnn2)cc1 | -15.4
Cc1ccc(OCCCCN2CCCCC2)c(C)c1 | -24.6
Cc1c(OCC(=O)NC2CCN(Cc3ccccc3)CC2)ccc2c3c(c(=O)oc12)CCC3 | -47.7
CC(C)Cn1c(N)c(C(=O)COC(=O)c2ccc([N+](=O)[O-])o2)c(=O)n(C)c1=O | -69.5
Cc1c(C(=O)Nc2c(F)cccc2F)sc2ncnc(N3CCN(c4ccccc4)CC3)c12 | -12.2
Cc1ccc(NC2CCCN(C(=O)c3cccc(-c4ncc[nH]4)c3)C2)cc1C (stereo not shown) | 3.23
CCOC(=O)c1c(NC(=O)C2CCCCC2)sc2c1CCN(C(C)C)C2.Cl | -81.6
CCCCn1cnc2c(c1=O)c1nc3ccccc3nc1n2Cc1ccc2c(c1)OCO2 | 24.1
CC1(C)CC(N2CCCC2)=CC(=[N+]2CCCCCC2)C1.[I-] | -8.68
O=C(N/N=C/c1cn(CC(=O)N2CCOCC2)c2ccccc12)c1cccnc1 | 16.3
CCOC(=O)C(O)(CCC(O)(C(=O)OCC)C(=O)OCC)C(=O)OCC | 5.85
CC(=O)c1ccccc1OCC(O)CN1CCN(c2ccccn2)CC1.Cl (stereo not shown) | -39
CCOc1c(Cl)cc(CNc2ccc(S(N)(=O)=O)cc2)cc1OC | -3.11
Cc1ccc[n+](CC(=O)Nc2cccc(Cl)c2)c1.[Cl-] | 18.4

Structure (SMILES) | hERG current change (%, negative = inhibition) at 10uM [%]
CCCCCn1c(N2CCCC2)nc2c1c(=O)n(C)c(=O)n2C | -9.54
COc1ccc(NC(=O)CCCN(C)S(=O)(=O)c2ccc(C)cc2)cc1 | -26.8
COc1ccc(/C=N/NC(=O)c2ccc(C)cc2)cc1CN1CCN(c2ccc(F)cc2)CC1 | -69.8
N#Cc1cccc(C(=O)Nc2cccc(S(=O)(=O)N3CCCC3)c2)c1 | 2.83
Fc1ccccc1C(c1nnnn1Cc1ccc2c(c1)OCO2)N1CCN(Cc2ccccc2)CC1 (stereo not shown) | -55.3
O=C(Nc1ccccc1)c1c2c(nc3ccccc13)CCCC2 | -0.42
Cc1ccc(C(C)(C)C)c(OCCCn2ccnc2)c1.O=C(O)C(=O)O | -16.6
COc1ccc(OCC(=O)N2CCN(C(=O)c3ccc([N+](=O)[O-])cc3)CC2)cc1 | -67.2
O=C(c1ccc([N+](=O)[O-])cc1)N(Cc1cccs1)C1CCS(=O)(=O)C1 (stereo not shown) | -50
O=C(NCC(c1ccco1)N1CCc2ccccc21)c1ccccc1Cl (stereo not shown) | -60.2
CC(C)c1ccc(NC(=O)C2C3C=CC4(O3)C2C(=O)N(CCN2CCOCC2)C4C(=O)NC2CCCCC2)cc1 (stereo not shown) | 15.3
COc1cc(C2N(c3ccccc3)CCN2c2ccccc2)ccc1OC(C)=O | -1.36
Cl.Nc1nonc1C(=O)NCCNCc1c(OCc2ccccc2F)ccc2ccccc12 | -11.9
O=S(=O)(NCCCSc1ccccc1)c1ccccc1F | -79.6
COc1ccc(-n2c(COc3ccc(Cl)cc3)nnc2SCc2ccc(C#N)cc2)cc1 | 0.977
CCN(CC)CCN=C(C)c1c(O)n(-c2ccccc2OC)c(=O)[nH]c1=O | 4.71
O=C1CC2(CCCCCC2)Oc2ccc(Cl)cc21 | 9.01
COc1cccc(NC(=O)CN(C)C(C)C(=O)Nc2ccc(S(=O)(=O)N3CCOCC3)cc2)c1 (stereo not shown) | -15.1
CCN(c1ccccc1)S(=O)(=O)c1cc(NC(=O)Nc2ccccc2C#N)ccc1Cl | -34.2
Cc1c(C(=O)OCC(=O)N(C)c2ccccc2)oc2ccccc12 | 3.17
Fc1ccc2nc(C3CCN(Cc4nc(CC5CC5)no4)CC3)[nH]c2c1 | -51.9
COc1ccc(C(=O)NCC(C)(C)N2CCOCC2)cc1S(=O)(=O)N1CCCC1 | -8.82

Structure (SMILES) | hERG current change (%, negative = inhibition) at 10uM [%]
CS(=O)(=O)N1CCN(c2ccccc2NC(=O)c2cc(Br)ccc2Cl)CC1 | -30.3
COc1ccccc1C1(CCNS(=O)(=O)c2ccc(C)cc2)CCOC(C(C)C)C1 (stereo not shown) | 4.49
CCc1cccc(CC)c1-n1c(-c2cccnc2)n[nH]c1=S | 18.1
CCc1ccccc1N1C(=O)C2CC=CCC2C1=O (stereo not shown) | -6.41
COc1ccc(-c2noc(CN3CCCCC3)n2)cc1OC | -1.49
CCNC(=S)NC1CC2CCC(C1)N2Cc1ccccc1 (stereo not shown) | -20.3
CN1CCN(C(=O)C2=C[C@@H](c3coc4ccccc4c3=O)C[C@@H](OCCCCO)O2)CC1 | 0.749
O=C(O)C(=O)O.c1ccc(CNC23CC4CC(CC(C4)C2)C3)nc1 | 15.3
Cc1cc(C)c2c(CN3CCCCC3)cc(=O)oc2c1 | 10.7
O=C(NCc1cccnc1)c1cccnc1-c1nc2ccccc2s1 | -14
CC(C)(C)NC(=O)/C(=C\C=C\c1ccccc1)NC(=O)c1ccc([N+](=O)[O-])cc1 | -35.1
O=C(c1ccc(F)cc1)N1CCCC(c2nc(-c3cccs3)no2)C1 (stereo not shown) | -18.5
COc1cccc(CNC(=O)C(C)n2nc(C)n3c(cc4occc43)c2=O)c1 (stereo not shown) | 7.17
Cc1ccc(C)c(OC(=O)C2CSC3(C)CCC(=O)N23)c1C (stereo not shown) | -7.46
CC(=O)N1CCN(Cc2nc3cc(Cl)ccc3c(=O)[nH]2)CC1 | -31.7
Cc1ccsc1C(=O)c1sccc1C | -3.08
CCCCOC(=O)NC(NCC(O)c1ccccc1)(C(F)(F)F)C(F)(F)F (stereo not shown) | 6.78
O=C(CSc1nc(C2CCCCC2)nc2ccccc12)N1CCCC1 | -12.6
CCn1nc(C)c(CNC(=O)CCc2nnc(Cc3c[nH]c4ccccc34)o2)c1C | 42
Cc1ccccc1N1CCN(C(=O)c2ccccc2NC(=O)c2ccccc2C(=O)O)CC1 | 6.78
CC1CCCN(C(=O)COC(=O)C2CCN(S(=O)(=O)c3c(Cl)cccc3Cl)CC2)C1 (stereo not shown) | -39.4
CC(C)[C@H](NC(=O)c1cccc(S(=O)(=O)N2CCCC2)c1)c1nc2ccccc2[nH]1 | 9.05
